{"source": "PubChem BioAssay (NCATS)", "key": {"[1]": {"experiment": "Quantitative High-Throughput drug screen in 47 multiple myeloma cell lines against the NCATS MIPE library collection: LP1_DSMZ cell viability assay (AID 1918982); note: nearly all actives have a fitted effect of over 35% in size", "method_in_brief": "(§1)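 Readout: median RLU from CellTiter-Glo after 5 min at room temperature. Preceding step was 48 h drug treatment of 500 cells/well at 37 °C, 5% CO2, with DMSO-only and media-only control wells.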"}, "[2]": {"experiment": "Quantitative High-Throughput drug screen in 47 multiple myeloma cell lines against the NCATS MIPE library collection: OCIMY5_PLB cell viability assay (AID 1918988)", "method_in_brief": "as §1"}, "[3]": {"experiment": "Quantitative High-Throughput drug screen in 47 multiple myeloma cell lines against the NCATS MIPE library collection: XG6_PLB cell viability assay (AID 1919865)", "method_in_brief": "as §1"}, "[4]": {"experiment": "Quantitative High-Throughput drug screen in 47 multiple myeloma cell lines against the NCATS MIPE library collection: XG1_PLB cell viability assay (AID 1919866)", "method_in_brief": "as §1"}, "[5]": {"experiment": "Quantitative High-Throughput drug screen in 47 multiple myeloma cell lines against the NCATS MIPE library collection: PE2_PLB cell viability assay (AID 1919869)", "method_in_brief": "as §1"}, "[6]": {"experiment": "Quantitative High-Throughput drug screen in 47 multiple myeloma cell lines against the NCATS MIPE library collection: OPM2_DSMZ cell viability assay (AID 1919872)", "method_in_brief": "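Viability readout: CellTiter-Glo luminescence following 5 min room-temperature incubation with reagent. Prior exposure: 48 h, 37C, humidified 5% CO2, 500 cells per well.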"}, "[7]": {"experiment": "Quantitative High-Throughput drug screen in 47 multiple myeloma cell lines against the NCATS MIPE library collection: MM1R_ATCC cell viability assay (AID 1918981)", "method_in_brief": "as §1"}, "[8]": {"experiment": "Quantitative High-Throughput drug screen in 47 multiple myeloma cell lines against the NCATS MIPE library collection: OCIMY7_PLB cell viability assay (AID 1918987)", "method_in_brief": "as §1"}, "[9]": {"experiment": "Quantitative High-Throughput drug screen in 47 multiple myeloma cell lines against the NCATS MIPE library collection: SKMM1_PLB cell viability assay (AID 1919863)", "conditions": "SKMM1 myeloma viability, CellTiter-Glo ATP, 48 h; viability: active compounds read low", "method_in_brief": "as §1"}, "[10]": {"experiment": "Quantitative High-Throughput drug screen in 47 multiple myeloma cell lines against the NCATS MIPE library collection: VP6_DJ cell viability assay (AID 1919867)", "method_in_brief": "as §1"}, "[11]": {"experiment": "Quantitative High-Throughput drug screen in 47 multiple myeloma cell lines against the NCATS MIPE library collection: UTMC2_PLB cell viability assay (AID 1919868)", "conditions": "CellTiter-Glo ATP luminescence, 48 h; viability (% of DMSO control): at 45.8 µM (top of the series)", "method_in_brief": "as §1"}, "[12]": {"experiment": "Quantitative High-Throughput drug screen in 47 multiple myeloma cell lines against the NCATS MIPE library collection: PCM6_Riken cell viability assay (AID 1919870)", "method_in_brief": "as §1"}, "[13]": {"experiment": "Quantitative High-Throughput drug screen in 47 multiple myeloma cell lines against the NCATS MIPE library collection: RPMI8226_ATCC cell viability assay (AID 1919871)", "method_in_brief": "as §1"}, "[14]": {"experiment": "Quantitative High-Throughput drug screen in 47 multiple myeloma cell lines against the NCATS MIPE library collection: KMS11_JCRBsus cell viability assay (AID 1919873)", "method_in_brief": "as §1"}, "[15]": {"experiment": "Quantitative High-Throughput drug screen in 47 multiple myeloma cell lines against the NCATS MIPE library collection: KMS28BM_JCRB cell viability assay (AID 1919874)", "method_in_brief": "as §1"}, "[16]": {"experiment": "Quantitative High-Throughput drug screen in 47 multiple myeloma cell lines against the NCATS MIPE library collection: KMS34_JCRB cell viability assay (AID 1918985)", "method_in_brief": "as §1"}, "[17]": {"experiment": "Quantitative High-Throughput drug screen in 47 multiple myeloma cell lines against the NCATS MIPE library collection: OPM1_PLB cell viability assay (AID 1918989)", "method_in_brief": "as §1"}, "[18]": {"experiment": "Quantitative High-Throughput drug screen in 47 multiple myeloma cell lines against the NCATS MIPE library collection: KMS28PE_JCRB cell viability assay (AID 1918983)", "method_in_brief": "as §1"}, "[19]": {"experiment": "Quantitative High-Throughput drug screen in 47 multiple myeloma cell lines against the NCATS MIPE library collection: U266_ATCC cell viability assay (AID 1919864)", "method_in_brief": "as §1"}}, "note": "Inconclusive results are not listed. Values without a mark were called inactive. Calls of active or inactive are those of the source. Calls come from the whole dose curve; as a rule, active = well fitted cell-killing curve with a large enough effect; inconclusive = small, poorly fitted or top-dose-only effect, or effect the other way; inactive = no such curve, though single readings can be large or run the other way.", "data": [{"molecule": "C[C@]12CCC(=O)C(O)=C1CC[C@@H]1[C@H]3CCC(=O)[C@@]3(C)CC[C@@H]12", "values": [{"measurement": "Potency", "setting": "[1]", "result": "inactive"}, {"measurement": "Potency", "setting": "[2]", "result": "18.7 µM (active)"}, {"measurement": "Potency", "setting": "[3]", "result": "inactive"}, {"measurement": "Potency", "setting": "[4]", "result": "inactive"}, {"measurement": "Potency", "setting": "[5]", "result": "inactive"}, {"measurement": "Potency", "setting": "[6]", "result": "inactive"}]}, {"molecule": "COc1cc([C@@H]2c3cc4c(cc3[C@@H](O)C3COC(=O)C32)OCO4)cc(OC)c1O", "note": "(some centres undefined)", "values": [{"measurement": "Potency", "setting": "[7]", "result": "0.0833 µM (active)"}, {"measurement": "Potency", "setting": "[8]", "result": "0.0526 µM (active)"}, {"measurement": "Potency", "setting": "[9]", "result": "0.0166 µM (active)"}, {"measurement": "Potency", "setting": "[3]", "result": "0.0148 µM (active)"}, {"measurement": "Potency", "setting": "[10]", "result": "0.0526 µM (active)"}, {"measurement": "Potency", "setting": "[11]", "result": "0.0469 µM (active)"}, {"measurement": "Potency", "setting": "[5]", "result": "0.0526 µM (active)"}, {"measurement": "Potency", "setting": "[12]", "result": "0.0469 µM (active)"}, {"measurement": "Potency", "setting": "[13]", "result": "0.118 µM (active)"}, {"measurement": "Potency", "setting": "[6]", "result": "0.0418 µM (active)"}, {"measurement": "Potency", "setting": "[14]", "result": "0.0093 µM (active)"}, {"measurement": "Potency", "setting": "[15]", "result": "0.0033 µM (active)"}]}, {"molecule": "CSCC[C@@H](NC(=O)[C@@H](Cc1ccccc1)NC(=O)CNC(=O)CNC(=O)[C@@H](N)Cc1ccc(O)cc1)C(=O)O", "values": [{"measurement": "Potency", "setting": "[1]", "result": "inactive"}, {"measurement": "Potency", "setting": "[16]", "result": "inactive"}, {"measurement": "Potency", "setting": "[17]", "result": "inactive"}, {"measurement": "Potency", "setting": "[3]", "result": "inactive"}, {"measurement": "Potency", "setting": "[4]", "result": "inactive"}, {"measurement": "Potency", "setting": "[12]", "result": "inactive"}, {"measurement": "Potency", "setting": "[6]", "result": "inactive"}, {"measurement": "Potency", "setting": "[14]", "result": "inactive"}, {"measurement": "Potency", "setting": "[15]", "result": "inactive"}]}, {"molecule": "CC(=O)OCC1=C(C(=O)O)N2C(=O)[C@@H](N)[C@@H]2SC1", "values": [{"measurement": "Potency", "setting": "[18]", "result": "inactive"}, {"measurement": "viability", "setting": "[9]", "result": 121, "unit": "%"}, {"measurement": "Potency", "setting": "[19]", "result": "inactive"}, {"measurement": "Potency", "setting": "[3]", "result": "inactive"}, {"measurement": "Potency", "setting": "[4]", "result": "inactive"}, {"measurement": "Potency", "setting": "[10]", "result": "inactive"}, {"measurement": "Potency", "setting": "[11]", "result": "inactive"}, {"measurement": "Potency", "setting": "[12]", "result": "inactive"}, {"measurement": "Potency", "setting": "[6]", "result": "inactive"}, {"measurement": "Potency", "setting": "[14]", "result": "inactive"}, {"measurement": "Potency", "setting": "[15]", "result": "inactive"}]}, {"molecule": "COc1ccc(C(=O)c2c(C)n(CCN3CCOCC3)c3cc(I)ccc23)cc1", "values": [{"measurement": "Potency", "setting": "[16]", "result": "20.9 µM (active)"}, {"measurement": "Potency", "setting": "[8]", "result": "5.9 µM (active)"}, {"measurement": "Potency", "setting": "[2]", "result": "9.35 µM (active)"}, {"measurement": "Potency", "setting": "[9]", "result": "16.6 µM (active)"}, {"measurement": "Potency", "setting": "[3]", "result": "10.5 µM (active)"}, {"measurement": "Potency", "setting": "[4]", "result": "7.43 µM (active)"}, {"measurement": "Potency", "setting": "[10]", "result": "6.62 µM (active)"}, {"measurement": "Potency", "setting": "[12]", "result": "11.8 µM (active)"}, {"measurement": "Potency", "setting": "[13]", "result": "18.7 µM (active)"}, {"measurement": "Potency", "setting": "[6]", "result": "26.4 µM (active)"}, {"measurement": "Potency", "setting": "[14]", "result": "23.5 µM (active)"}]}]}
